The results in this text go back to PubChem BioAssay (NCATS).

Several values for one entry are separate records, joined by “and”; a condition that tells them apart may be missing. Identical values can stand only once. Unmarked numbers belong to inactive results. Inconclusive results are not listed. Entries that show only a call come without a potency. Activity calls are given as the source filed them. Unless noted, the call rests on the fitted dose curve; in most records, active means well fitted curve in the direction sought with a large enough effect; inconclusive means small, poorly fitted or top-dose-only effect, or another doubt; inactive means no such curve, though single readings can be large; an effect the other way counts as inactive or inconclusive.

Assay [1] in a line: qHTS Assay for Identification of Small Molecule Agonists for Thrombopoietin (TPO) Signaling Pathway (AID 917). The procedure, abridged: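 IL-3-dependent murine pro-B Ba/F3 cells, stably transfected with human TPO receptor and GpIIb-promoter luciferase, are incubated 24 hrs at 37 C with test compound and 26 pM TPO; luciferase signal is read after 10 min at room temperature.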

Assay [2] concerns the target Pyruvate kinase (Leishmania mexicana) (UniProt Q27686). Description: qHTS Validation Assay for Inhibitors of Leishmania Mexicana Pyruvate Kinase (AID 945). A digest of the protocol:
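Read-out: luminescence from PKLight stop/detection reagent, data normalized to DMSO. Reaction: 0.2 nM E451W LmPYK, 0.5 mM PEP, 0.1 mM ADP, pH 7.2, 1 h room temperature.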
(qHTS replaces the single test concentration by a dilution series.)

Assay [3] in a line: Confirmation and Secondary Assay for Modulators of Hemoglobin Beta Chain Splicing at IVS2 654 locus (AID 910).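 Further: per-well total GFP intensity by laser scanning cytometry after 2-day treatment.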 A digest of the protocol: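 HeLa cells stably carrying EGFP interrupted by mutant beta-globin IVS2-654 intron (CMV-driven) were treated with compound for 2 days at 37C; corrected splicing was scored as total peak GFP intensity per well (488 nm excitation, 500-520 nm emission).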

A short description of assay [4]: Confirmation and Secondary Assay for Modulators of Hemoglobin Beta Chain Splicing at IVS2 705 locus (AID 930).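 Further: HeLa cells stably expressing the EGFP-705 splicing reporter; GFP fluorescence per well restored by corrected splicing of the IVS2-705 intron in EGFP; series mostly up to about 46 µM.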 A digest of the protocol: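 Secondary splice-site specificity test uses HeLa expressing CMV-driven EGFP interrupted by IVS2-705; cells were treated 2 days at 37C with 500 nM antisense PNA as positive control.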
The nature of assay [5]: qHTS Assay for Identification of Small Molecule Agonists for Hypoxia Response Element Signaling Pathway (AID 914; active means well fitted activation curve with a large enough effect in the signal ratio, with a control signal flat, not every such curve was filed as active; the % refers to the signal ratio). As to conditions: ME-180 (cervical carcinoma) HRE-bla reporter, beta-lactamase ratio, CoCl2, 17 h; active compounds read high. A digest of the protocol: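 qHTS titration; ME-180 HRE-bla cells; EC50 CoCl2 co-treatment, 17 h at 37 degrees Celsius; CCF4 dye, ex 405nm, em 460nm and 530nm; %Activity from ratio; AC50.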

The target in assay [6] is Muscarinic acetylcholine receptor M1 (Rattus norvegicus) (UniProt P08482). Description: qHTS Assay for Antagonists of Acetylcholine Muscarinic M1 Receptor: Kinetic Measurement of Intracellular Calcium Response (AID 943). Further: nearly all actives have a fitted effect of over 75% in size. Further: potency means the concentration at half of the fitted maximal effect. The procedure, abridged:
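CHO cells stably expressing rat M1 were loaded with no-wash Fluo-4 dye for 1 h at 37C, pre-incubated 10 min with compound, then challenged with EC80 carbachol (100 nM final); kinetic calcium read 4 min, peak/basal ratio.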

The target is the same in assay [7]. Description: qHTS Assay for Antagonists of Acetylcholine Muscarinic M1 Receptor: Measurement of IP-One Response (AID 944). Further: nearly all actives have a fitted effect of over 75% in size. Further: potency means the concentration at half of the fitted maximal effect. A digest of the protocol:
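CHO cells expressing rat M1 receptor, recovered overnight, were pre-incubated 10 min with compound, then stimulated 30 min with carbachol at EC80 (200 nM) in LiCl-containing buffer, pH 7.4. IP1 accumulation was read by HTRF (620/665 nm).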

Assay [8] is described as follows: qHTS Assay for Identification of Small Molecule Antagonists for Thrombopoietin (TPO) Signaling Pathway (AID 918). Further: potency means the concentration at half of the fitted maximal effect; nearly all actives have a fitted effect of over 60% in size. To be noted: TPO-dependent cell signaling reporter, antagonist mode. A digest of the protocol: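 Murine Ba/F3 cells stably expressing human TPO receptor and a Glycoprotein IIb promoter–luciferase reporter were IL-3-starved overnight, treated with compounds plus TPO (26 pM final, its EC50) for 24 hrs at 37 C, then read by luminescence.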

In assay [9] the target is Pyruvate kinase PKM (Homo sapiens) (UniProt P14618). Description: qHTS Assay for Activators of Human Muscle Pyruvate Kinase (AID 954; active means well fitted curve in the direction sought with a large enough effect, not every such curve was filed as active). A digest of the protocol: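 Luminescence from a luciferase ATP-detection/stop reagent reported PKM2 activity. Reactions contained 0.1 nM purified human enzyme, 0.5 mM PEP, 0.1 mM ADP and 7 mM MgCl2 at pH 7.2, run 1 h at RT.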
Assay [10] in a line: Cell Viability - LYMP2-001 (AID 921).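 Further: series mostly up to about 92 µM; cells exposed to compound for 24 h at 37 °C; nearly all actives have a fitted effect of over 70% in size.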 The procedure, abridged:
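A lymphoblastoid cell line of human origin was treated with library compounds across a concentration series for 24 hours, and viable cell number was estimated from ATP-driven luciferase light output. Hill modeling gave AC50.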

Assay [11] in a line: Cell Viability - LYMP1-002 - Assay at 16 hr (AID 948). The procedure, abridged:
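In this qHTS, lymphoblastoid LYMP1-002 cells (human) receive compounds for 16 hr at 37 C. Viability is taken from CellTiter-Glo ATP luminescence, and AC50 derives from standard Hill fits.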

Assay [12] in a line: MultiTox-Fluor Cytotoxicity Assay - LYMP1-002 - Dead Cells (AID 960). Further: potency means the concentration at half of the fitted maximal effect; nearly all actives have a fitted effect of over 60% in size. A digest of the protocol:
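Human lymphoblastoid cells (LYMP1-002), 2500/well in complete medium, were exposed to compounds for 16 hr at 37 C. Dead-cell protease activity was read as bis-AAF-R110 fluorescence (Ex/Em 485/520), normalized to DMSO and 15 uM tetraoctylammonium bromide; AC50 from Hill fits.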

A short description of assay [13]: MultiTox-Fluor Cytotoxicity Assay - LYMP1-003 - Live Cells (AID 962).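 Further: cytotoxic hits lower the live-cell protease signal.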 A digest of the protocol:
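LYMP1-003 human lymphoblastoid cells (2500/well) in complete medium were preincubated 5 hr at 37 C, then exposed to compounds for 16 hr at 37 C. Live-cell protease cleavage of GF-AFC read by fluorescence (Ex/Em 405/510); AC50 from Hill fits.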

Sequence of Pyruvate kinase (Leishmania mexicana) (Q27686 2-499 E452W): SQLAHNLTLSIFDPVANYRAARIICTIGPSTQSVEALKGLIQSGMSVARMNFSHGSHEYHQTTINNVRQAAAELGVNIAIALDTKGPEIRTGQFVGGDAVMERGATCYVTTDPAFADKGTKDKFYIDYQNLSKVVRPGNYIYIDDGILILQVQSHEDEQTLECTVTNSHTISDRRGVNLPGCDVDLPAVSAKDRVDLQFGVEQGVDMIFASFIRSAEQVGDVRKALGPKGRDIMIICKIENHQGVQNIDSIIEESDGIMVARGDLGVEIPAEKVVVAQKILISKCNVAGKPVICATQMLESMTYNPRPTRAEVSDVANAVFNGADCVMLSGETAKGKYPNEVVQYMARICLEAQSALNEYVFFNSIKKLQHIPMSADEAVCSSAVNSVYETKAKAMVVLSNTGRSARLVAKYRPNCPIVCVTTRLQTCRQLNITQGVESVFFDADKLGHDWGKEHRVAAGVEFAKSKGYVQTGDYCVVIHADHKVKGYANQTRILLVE
Sequence of Muscarinic acetylcholine receptor M1 (Rattus norvegicus) (P08482 whole entry, looked up): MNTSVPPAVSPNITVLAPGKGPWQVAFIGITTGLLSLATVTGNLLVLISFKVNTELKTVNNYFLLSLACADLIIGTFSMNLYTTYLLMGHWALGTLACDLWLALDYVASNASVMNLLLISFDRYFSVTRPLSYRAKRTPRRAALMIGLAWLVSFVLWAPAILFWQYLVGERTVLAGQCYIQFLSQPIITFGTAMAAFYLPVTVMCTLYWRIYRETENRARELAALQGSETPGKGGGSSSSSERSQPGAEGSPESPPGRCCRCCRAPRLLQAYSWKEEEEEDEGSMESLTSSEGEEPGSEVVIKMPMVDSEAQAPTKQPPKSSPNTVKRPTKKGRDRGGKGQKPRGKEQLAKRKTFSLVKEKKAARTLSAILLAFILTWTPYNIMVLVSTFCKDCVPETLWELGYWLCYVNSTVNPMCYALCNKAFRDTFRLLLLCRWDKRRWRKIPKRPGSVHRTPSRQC
Sequence of Pyruvate kinase PKM (Homo sapiens) (P14618 whole entry, looked up): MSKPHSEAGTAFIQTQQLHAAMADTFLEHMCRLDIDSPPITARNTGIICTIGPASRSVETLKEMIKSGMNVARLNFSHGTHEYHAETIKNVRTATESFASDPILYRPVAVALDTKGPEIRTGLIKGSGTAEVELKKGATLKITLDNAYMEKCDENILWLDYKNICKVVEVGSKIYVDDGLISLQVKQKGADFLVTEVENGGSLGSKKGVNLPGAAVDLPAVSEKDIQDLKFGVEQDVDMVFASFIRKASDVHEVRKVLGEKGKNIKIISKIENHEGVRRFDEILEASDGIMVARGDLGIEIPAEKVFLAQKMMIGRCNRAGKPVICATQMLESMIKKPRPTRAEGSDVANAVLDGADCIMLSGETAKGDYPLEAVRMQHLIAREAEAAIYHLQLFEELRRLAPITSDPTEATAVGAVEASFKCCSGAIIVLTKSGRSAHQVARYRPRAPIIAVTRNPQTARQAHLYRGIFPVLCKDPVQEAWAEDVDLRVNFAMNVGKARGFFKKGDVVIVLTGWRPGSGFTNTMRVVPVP

With `O=C1CC2(CCCC2)CC(=O)N1CCCCN1CCN(c2ncccn2)CC1`, in assay [1], the result was inactive. The Potency result in assay [2] was “inactive”.

Regarding `c1ccc2c(c1)CCCC2C1=NCCN1` (stereo not given), the compound was called inactive in [3] and in [4].

`COCCCC/C(=N\OCCN)c1ccc(C(F)(F)F)cc1`: the activation in [5] is 24.7%.

As to `c1cc(CN2CCCCC2)cc(OCCCNc2nc3ccccc3s2)c1`, the Potency was 8.91 µM (active) in assay [6] and 14.1 µM (active) in assay [7]. Moreover, in [2], the Potency entry was “inactive”.

In the case of `O=C1NCN(c2ccccc2)C12CCN(CCCC(c1ccc(F)cc1)c1ccc(F)cc1)CC2`, the Potency in assay [8] was 12.6 µM (active). Moreover, in [2], the Potency entry is “inactive”. In addition, in assay [9], the call was inactive.

With `OCCN1CCN(CCCN2c3ccccc3C=Cc3ccccc32)CC1`, the compound was called inactive in [1]. Also, the Potency in assay [6] is 3.16 µM (active) and 3.55 µM (active); in [7], 3.55 µM (active) and 4.47 µM (active). Further, the Potency entry in [2] is “inactive”.

In the case of `O=C(O)CN(CCN(CC(=O)O)CC(=O)O)CCN(CC(=O)O)CC(=O)O`, the result in [1] was inactive. The Potency entry in [6], in assay [7] and in assay [2] was “inactive” throughout.

`CCCN(CCC)C(=O)C(CCC(=O)O)NC(=O)c1ccccc1` (stereo not given): the call in [3] and in assay [4] was inactive.

With `COc1cc(C(=O)OCCCN2CCCN(CCCOC(=O)c3cc(OC)c(OC)c(OC)c3)CC2)cc(OC)c1OC`, the Potency in [8] was 10 µM (active); in [6], 0.316 µM (active); in [7], 4.47 µM (active). Further, the Potency entry in [2] is “inactive”.

As for `O=C(CCCN1CCC(O)(c2cccc(C(F)(F)F)c2)CC1)c1ccc(F)cc1`, in [9], the compound was classed as inactive.

In the case of `CSc1ccc(C(=O)c2[nH]c(=O)[nH]c2C)cc1`, the result in assay [1] and in assay [9] was inactive. Moreover, in assay [2], the Potency entry was “inactive”.

Take `CC(=O)OC(C)C[N+](C)(C)C` (stereo not given): the compound was called inactive in assay [3] and in [4].

Consider `COC(=O)[C@@H](N)Cc1ccc(O)c(O)c1`, for which the Potency entry in assay [6] and in assay [2] was “inactive” each time. Also, the compound was called inactive in assay [9].

Turning to `C[C@]12C=CC(=O)C=C1CC[C@H]1[C@@H]3C[C@@H](O)[C@](O)(C(=O)CO)[C@@]3(C)C[C@H](O)[C@@]12F`, the result in assay [1] and in [9] was inactive. Also, the Potency entry in assay [2] is “inactive”.

As for `COCC(=O)O[C@]1(CCN(C)CCCc2nc3ccccc3[nH]2)CCc2cc(F)ccc2[C@@H]1C(C)C`, in [8], the Potency is 12.6 µM (active). For the same compound, the Potency result in assay [2] was “inactive”. Moreover, the result in assay [9] was inactive.

Take `C(=C\c1ccccc1)/CN1CCN(C(c2ccccc2)c2ccccc2)CC1`: in [1], the outcome was inactive. Also, the Potency entry in assay [2] is “inactive”.

On to `COC(=O)[C@H]1[C@H]2C[C@@H]3c4[nH]c5cc(OC)ccc5c4CCN3C[C@H]2C[C@@H](OC(=O)c2cc(OC)c(OC)c(OC)c2)[C@@H]1OC`, for which the Potency in [8] is 31.6 µM (active); in assay [7] it was 8.91 µM (active); in [12], 31.6 µM (active). The call in [10], in [11] and in assay [13] was inactive. Further, the Potency result in assay [2] was “inactive”.

For the compound `O=C(O)CP(=O)(O)O`, the activation in [5] is 5.52% and -2.23%. Moreover, the call in [1] and in assay [9] was inactive. For the same compound, the Potency entry in assay [6], in assay [7] and in assay [2] was “inactive” throughout.

Turning to `C[N+](C)(C)CCOC(=O)CCC(=O)OCC[N+](C)(C)C`, the result in assay [1] was inactive. For the same compound, the Potency result in [2] is “inactive”.

On to `NCCCNCCSP(=O)(O)O`, for which the outcome in assay [1] and in assay [9] was inactive. For the same compound, the Potency result in [2] was “inactive”.
